hcDAF-12 act = H. contortus DAF-12 activation, primary screen. HEK293 hcDAF-12 lit1-tk-luc reporter, luminescence; 0% DMSO, 100% Δ7-dafachronic acid. activation, % at 6.8 µM. 370,000 compounds, 1.4% hits. AID 652067;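 active = activation above the mean of all tested compounds plus 3 SD, cut at about 5.5% in these data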;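 note: 100% = response to 3 µM Δ7-dafachronic acid high control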
ssDAF12 agonist = activators of S. stercoralis DAF-12 nuclear receptor; 370,000 compounds, 1% hits; activation, % at 6.8 µM; HEK293 ssDAF-12/GRIP1 lit1-tk-luc reporter, luminescence; % of 3 µM dafachronic acid response;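 active = activation above the mean over all tested compounds plus 3 SD, cut at about 0.9% in these data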;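 note: 0% = DMSO-only wells and 100% = 3 µM delta7-dafachronic acid wells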
AHR activator = activators of human aryl hydrocarbon receptor; P35869; AHR-responsive luciferase reporter cells, luminescence; activation, % at 5 µM; 320,000 compounds, 2.5% hits; in the data active = activation above about 47%;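 note: 0% = vehicle wells and 100% = reference agonist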
hgDAF-12 ag = agonists of H. glycines DAF-12 nuclear receptor. HEK293 GAL4-hgDAF12 UAS-luciferase reporter, agonist luminescence; normalized to butyrate control. activation, % at 6.8 µM. 370,000 compounds, 1.8% hits;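 active = activation above a cutoff set at the mean of all screened compounds plus 3 SD, cut at about 10% in these data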;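 note: 0% = DMSO wells and 100% = sodium butyrate wells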
DAX1 inh-1 = blocks DAX1 repression of SF-1 activated StAR promoter | HEK293T StAR-luciferase reporter, SF-1/DAX-1 repression relief | inhibition, % at 6.8 µM | 370,000 compounds, 1.1% hits | AID 652010;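 active = inhibition above the mean over all tested compounds plus 3 SD, cut at about 3.6% in these data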;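 note: 0% = DAX-1 cells with DMSO and 100% = cells lacking DAX-1 with DMSO; higher inhibition means more luminescence from relief of DAX-1 repression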
DAX1 inh-2 = NR0B1 (DAX1) inhibition. 340,000 compounds, 0.99% hits. HEK293 Gal4-DAX1 luciferase reporter, luminescence. P51843. inhibition, % at 6.75 µM;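 active = inhibition above the mean over all tested compounds plus 3 SD, cut at about 4.2% in these data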;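 note: 0% = DAX1-transfected cells with DMSO and 100% = empty-vector control cells with DMSO; inhibition shows as a rise in luminescence from relieved DAX1 repression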
DAX1 inh confirm = NR0B1 (human) inhibition, confirmation; shares compounds with DAX1 inh-1; HEK293T StAR-promoter luciferase reporter, SF-1/DAX-1 repression; inhibition, % at 6.8 µM; 2,400 compounds, 87% hits; AID 652134;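 active = inhibition above the average of every tested compound plus 3 SD, cut at about 3.8% in these data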;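 note: 0% = DAX-1 cells with DMSO and 100% = no DAX-1 control cells with DMSO; active compounds raise luminescence by relieving repression of the StAR reporter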
SF1 mutant ctr = counter-screen for DAX1 inhibitors: nonselective inhibitors with SF-1 AF2 mutant; shares compounds with DAX1 inh-1; HEK293 StAR-luciferase, luminescence; inhibition, % at 6.8 µM; 2,400 compounds, 78% hits;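 active = inhibition above the mean of all tested compounds plus 3 SD, cut at about 3% in these data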;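 note: 0% = DAX-1 transfected cells with DMSO and 100% = cells without DAX-1 with DMSO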
An asterisk follows results filed as active; . = no result shown. This is a sample that favours compounds with a hit; in the whole collection about 5.7% have one here.

SMILES | hcDAF-12 act | ssDAF12 agonist | AHR activator | hgDAF-12 ag | DAX1 inh-1 | DAX1 inh-2 | DAX1 inh confirm | SF1 mutant ctr
Cc1cc(C)n2c(SCC(=O)NC3CCCCC3C)nnc2n1 (centres undefined) | -1 | -2 | 3 | 0 | 0 | 1 | . | .
Cc1ccc2c(Cl)c(C(=O)NC3CC3)sc2c1 | 0 | 0 | . | 6 | 5.9* | 2 | 4.4* | 2
Cc1cccc(CN2CCN(CC(=O)N3CCCC3)C2=O)c1 | 0 | -1 | 0 | -1 | 0 | 1 | . | .
CCOC(=O)c1ccc(NC(=O)CSc2nnc(Cc3cccs3)n2C)cc1 | -1 | -1 | 1 | -1 | 0 | 0 | . | .
CCCN(CCC)C(=O)CSc1nc2c(sc(=S)n2-c2ccc(OCC)cc2)c(=O)[nH]1 | 1 | -1 | -2 | -3 | -1 | 0 | . | .
C/C(=N\Nc1ncc(Cl)cc1Cl)c1ccc2c(c1)OCO2 | 3 | 0 | 30 | 3 | 0 | 1 | . | .
Cc1ccc(NC(=O)c2nnn(CC(=O)Nc3ccc4c(c3)OCO4)c2N)cc1C | 2 | 0 | 10 | 4 | 0 | 0 | . | .
CC(=O)N(C)c1ccc(C=C2C=Cc3ccccc32)cc1 | 6.2* | 0 | . | 6 | 4.9* | 0 | 3 | -2
O=C(Nc1ccc(Cl)cc1Cl)c1ccc2c(=O)n3c(nc2c1)CCC3 | 3 | 0 | 1 | 5 | 8.7* | 3 | 11* | 7.5*
Cc1nn2c(-c3ccncc3)nnc2c2ccccc12 | -3 | -1 | -10 | 1 | 0 | 0 | . | .
CCOc1ccc(S(=O)(=O)Nc2ccc(C(=O)NCC3(N4CCCCC4)CCCCC3)cc2)cc1 | 1 | -1 | 8 | 1 | 8.7* | 2 | 8.3* | 4.9*
CCc1ccc(/C=N/Nc2ncnc3nc[nH]c23)cc1 | 3 | -1 | 45 | 11* | 5.2* | 0 | 14* | 1
CC(=NNc1ccc2ccccc2n1)c1ccccc1O | 5 | 1 | . | 9 | 5.9* | -4 | 0 | -4
COc1ccc(C(=O)Nc2cccc(/C(C)=N\NC(=O)c3ccoc3C)c2)cc1OC | 3 | 0 | . | 13* | 12* | 2 | -1 | -2
CCOc1cc(N2CCOCC2)c(OCC)cc1NC(=O)Cn1nc(C)c([N+](=O)[O-])c1C | -2 | -1 | -1 | 2 | 4.7* | -1 | 2 | 1
COc1cc(Nc2ccn3nc(-c4ccccc4Cl)cc3n2)cc(OC)c1OC | -2 | -2 | . | 0 | -1 | . | . | .
COc1ccc(CCNC(=O)c2cccn2C)cc1 | 5 | -1 | 3 | 9 | 6.3* | 4 | 7.8* | 6.5*
COc1ccccc1NC(=O)Cc1csc(NC(=S)Nc2ccc(C)cc2)n1 | -2 | -1 | 10 | -3 | -2 | -1 | . | .
CCN1CCN(c2ccc(NC(=O)c3cc4ccccc4cc3OC)cc2C)CC1 | 0 | -1 | 7 | 11* | 5.1* | 1 | 7.0* | 3.1*
COc1ccc(S(=O)(=O)NCC2CCCN(C(=O)c3ccco3)C2)cc1 (centres undefined) | -2 | -2 | 0 | -2 | 2 | -1 | . | .
CCOc1ccc(C(=O)O/N=C(\N)c2ccccn2)cc1OCC | 2 | 0 | 7 | 12* | 6.3* | 1 | 3 | 4.5*
Cc1ccccc1CNC(=O)c1ccc2ccccc2n1 | -1 | -1 | 3 | 0 | 0 | 0 | . | .
O=C(NCc1ccncc1)Nc1cccc([N+](=O)[O-])c1 | -1 | -2 | 37 | -3 | -1 | 0 | . | .
CC1CCc2nc(NC(=O)CN3CCOCC3)sc2C1 (centres undefined) | 4 | 0 | 29 | 1 | 0 | 1 | . | .
CCc1ccc(CN2CCC(n3nccc3NC(=O)c3ccccc3C)CC2)cc1 | -1 | -2 | 8 | -4 | -3 | -1 | . | .
OC[C@H]1O[C@@H](c2nc(-c3ccc(Br)cc3)no2)C[C@@H]1O | 5.8* | 0 | . | 12* | 4.8* | . | 6.0* | 4.9*
